Results filed as inconclusive are left out. Calls of active or inactive are those of the source. Calls come from the whole dose curve; as a rule, active = well fitted inhibition curve with a large enough effect; inconclusive = small, poorly fitted or top-dose-only effect, or effect the other way; inactive = flat fitted curve, though single readings scatter.
Assay: qHTS for Inhibitors of Plasmodium falciparum (CP250) proliferation (AID 504320);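 note: plate controls were DMSO vehicle for no effect and 0.29 µM artemisinin control for full effect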
Settings: P. falciparum CP250 in erythrocytes, SYBR Green DNA, 72 h; series mostly up to 6.7 µM; activity change, negative = inhibition: at the top concentration
Summary of the method: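 Erythrocytes infected with P. falciparum line (0.3% parasitemia, 2.5% hematocrit final) incubated with compounds 72 h at 37 °C, 5% CO2; SYBR Green lysis buffer added, fluorescence read next day. Normalized to 0.29 uM artemisinin and DMSO.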

Activity change, negative = inhibition, inactive:
COC(=O)c1cc(C(=O)OC)n2c(C)cc3ccccc3c12 -1.24%
Cc1cc2c(c(=O)o1)[C@H]1O[C@](c3ccsc3)(Cc3c1ccc1ccccc31)O2 1.56%
CCCC[C@]12Cc3cc(C#N)ccc3[C@H](O1)c1c(cc(C)n(-c3ccccc3)c1=O)O2 0.544%
CC1(C)OCC([C@H](O)C2=CCCCC2=O)CO1 -3.78%
C[C@@H]1CC2CCCC2[C@]2(O1)C(=O)Nc1ccccc12 (some centres undefined) -0.425%
COC(=O)[C@H]1[C@@H](c2ccccc2)NC(=O)N(CCc2cc(OC)c(OC)c(OC)c2)[C@@H]1C -2.11%
CCOC(=O)CCN1C(=O)[C@@H]2[C@H]3[C@H](O)[C@H](O)CC(=NNC(=O)OCc4ccccc4)[C@@H]3CC[C@H]2C1=O -0.947%
COc1ccc([C@]23Cc4cc(C#N)ccc4[C@H](O2)C2=C(CC4(CCCCC4)OC2=O)O3)cc1 -0.993%
C#CCCCON=C1C[C@@H](O)[C@H](O)[C@H]2[C@@H]3C(=O)N(Cc4ccccc4)C(=O)[C@@H]3CC[C@H]12 0.443%
COc1ccc(O[C@H]2C=C[C@@H](c3ccccc3)O[C@H]2COC(=O)CCC(C)=NOC[C@@H](O)COCc2ccco2)cc1 1.85%
O[C@H](CC#CCOc1ccccc1)COCc1ccccc1 5.55%
CC(CCC(=O)OC[C@H]1O[C@H](C#Cc2ccccc2)C=C[C@H]1Oc1ccc(C)cc1)=NO[C@H](C)c1cn([C@H](CO)Cc2ccccc2)nn1 -8.07%

Potency, inactive:
C[C@H]1Cc2c(COc3ccccc3)nc3c(c2CO1)CN(S(=O)(=O)c1ccc2c(c1)OCCN2C)CC3
COC(=O)CCC(=O)OC1(C)C(=O)C=C2C=C(C3CC3)N(c3ccc(CO)cc3)C=C2C1=O (centres undefined)

Source: PubChem BioAssay (NCATS)
